From PubChem BioAssay (NCI)
Compounds without any hit were thinned out: in the full panel of roughly 79,000, 15% have a hit. No stated cut-off is given here; in the data, active means growth inhibition above about 70%; inactive means the rest.

How the values were obtained:
[1] = NCI Yeast Anticancer Drug Screen. Data for the rad52 strain (AID 147);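 further: 0% = growth of vehicle-treated control cultures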; settings: S. cerevisiae rad52 mutant growth inhibition, active compounds read high
Method in brief: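 Compounds are applied to a genetically defined yeast strain lacking normal DNA damage repair, and inhibition of growth is expressed relative to cultures given vehicle only.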

[2] = NCI Yeast Anticancer Drug Screen. Data for the wt1 strain (AID 149);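 further: 0% = growth of vehicle-treated wt1 cultures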; settings: S. cerevisiae wt1 strain (SPY 50644) growth inhibition, active compounds read high
Method in brief: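 Vehicle-normalised growth inhibition; strain wt1; compound exposure.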

[3] = NCI Yeast Anticancer Drug Screen. Data for the rad50EPP+ strain (AID 151);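 further: 0% = growth of vehicle-treated control cultures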; settings: S. cerevisiae rad50 mutant strain, active compounds read high
Method in brief: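 Compounds were applied to the rad50EPP+ yeast strain, which bears a defined DNA repair alteration, and growth inhibition was determined relative to vehicle-treated cultures.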

[4] = NCI Yeast Anticancer Drug Screen. Data for the mgt1 strain (AID 153); settings: S. cerevisiae mgt1 mutant growth inhibition, active compounds read high
Method in brief: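 Strain: mgt1 yeast, one of a set carrying defined DNA damage repair or cell cycle control alterations. Compound-treated growth compared with vehicle.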

[5] = NCI Yeast Anticancer Drug Screen. Data for the rad50 strain (AID 155);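 further: 0% = growth of vehicle-only cultures of the same strain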; settings: S. cerevisiae rad50 strain growth inhibition, active compounds read high
Method in brief: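 A DNA repair-deficient yeast mutant serves as the test organism; compound-induced growth inhibition is calculated against vehicle-treated cells.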

[6] = NCI Yeast Anticancer Drug Screen. Data for the mec2-1 strain (AID 157); settings: S. cerevisiae mec2-1 strain, active compounds read high
Method in brief: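 Strain: mec2-1 (DNA repair/cell cycle alteration). Compound exposure, then growth measured; inhibition expressed relative to vehicle.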

[7] = NCI Yeast Anticancer Drug Screen. Data for the rad14 strain (AID 159);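 further: 0% = growth of vehicle-treated control cultures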; settings: S. cerevisiae rad14 strain growth inhibition, active compounds read high
Method in brief: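 Vehicle-treated cultures served as the baseline for growth inhibition of a DNA repair-mutant yeast strain exposed to each compound.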

[8] = at 5.0 µM (retest, dose inferred, filed as 0.5)
[9] = at 50.0 µM (retest, dose inferred, filed as 5.0)

Measured: growth inhibition

COC(=O)C1C2c3ccccc3C(c3ccccc32)C1C(=O)OC (stereo unspecified)
inactive: [1]; at 1.2 µM 3% | [1]; at 3.7 µM 10% | [1]; at 11.0 µM 9% | [1]; at 33.0 µM 10% | [1]; at 100.0 µM 10% | [2]; at 1.2 µM 7% | [2]; at 3.7 µM 5% | [2]; at 11.0 µM 5% | [2]; at 33.0 µM 8% | [2]; at 100.0 µM 7% | [3]; at 1.2 µM 4% | [3]; at 3.7 µM 5% | [3]; at 11.0 µM 4% | [3]; at 33.0 µM 7% | [3]; at 100.0 µM 10% | [4]; at 1.2 µM -2% | [4]; at 3.7 µM -1% | [4]; at 11.0 µM -2% | [4]; at 33.0 µM 2% | [4]; at 100.0 µM 11% | [5]; at 1.2 µM 4% | [5]; at 3.7 µM 1% | [5]; [8] 6% | [5]; at 11.0 µM 3% | [5]; at 33.0 µM 7% | [5]; [9] 47% | [5]; at 50.0 µM 14.8% | [5]; at 100.0 µM 7% | [6]; at 1.2 µM -2% | [6]; at 3.7 µM -3% | [6]; [8] -3% | [6]; at 11.0 µM -1% | [6]; at 33.0 µM 0% | [6]; [9] 15% | [6]; at 50.0 µM 41.5% | [6]; at 100.0 µM 9% | [7]; at 1.2 µM 2% | [7]; at 3.7 µM 2% | [7]; at 11.0 µM 0% | [7]; at 33.0 µM 8% | [7]; at 100.0 µM 13%
